Laboratory results: PubChem BioAssay (NCI)
This is part of a sample that, as a whole, favours compounds with a hit. Of some 83,000 tested, about 20% had one in any assay.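 Method: cells in 96-well plates; compound added at one concentration; 48 h incubation; percent growth measured; values under 10 scored active.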 Activity calls are given as the source filed them.

Columns and labels:
Assay in all cases: NCI-60 one-dose screen, 48 h (100 = growth as untreated, 0 = no growth, -100 = all killed)
Settings in all cases: 10 µM unless noted
[1] = test system: NCI-H23 lung
[2] = test system: NCI-H226 lung
[3] = test system: NCI-H322M lung
[4] = test system: HOP-62 NSCLC
[5] = test system: NCI-H460 lung
[6] = test system: NCI-H522 lung
[7] = test system: A549/ATCC NSCLC
[8] = test system: 786-0 renal
[9] = test system: COLO 205 colon
[10] = test system: DU-145 prostate
[11] = test system: K-562 leukemia
[12] = test system: MALME-3M melanoma
[13] = test system: MDA-MB-231 breast
[14] = test system: RXF 393 renal
[15] = test system: SF-268 CNS
[16] = test system: SF-295 CNS
[17] = test system: SF-539 CNS
[18] = test system: UACC-257 melanoma
[19] = test system: M14 melanoma

Measured: growth

COc1cc(C(=O)c2cc(C)c3[nH]c4ccc(O)cc4c3c2C)cc(OC)c1OC
inactive: [1] 31.4% | [2] 53% | [3] 33.7% | [4] 40.1% | [6] 33.7% | [7] 22.7% | [8] 13.8% | [13] 28.3% | [14] 31.9% | [15] 24% | [18] 64.8% | [19] 22.3%
active: [5] 8.93% | [9] 7.01% | [10] -13.4% | [11] 7.07% | [12] -8.11% | [16] 9.6% | [17] 1.71%

O=c1c2cc(F)cc(Cl)c2sc2c(NCCCNCCO)nc3ccccc3c12
inactive: [1] 89.9% | [2] 106% | [3] 89.8% | [4] 90.1% | [5] 10.3% | [6] 92.4% | [7] 83.7% | [8] 81.7% | [9] 73.5% | [10] 77% | [11] 18.7% | [12] 99.8% | [13] 48.8% | [14] 80.3% | [15] 67.1% | [16] 104% | [17] 88.5% | [18] 109% | [19] 62.3%

O=c1c2cc(C(F)(F)F)ccc2sc2c(NCCCNCCO)nc3ccccc3c12
active: [5] -82.3% | [6] -22.2% | [7] -29.6% | [9] -53.2% | [10] -71.6% | [11] -47.1% | [13] -58.7% | [17] -79.1% | [19] -38.9%
inactive: [1] 45% | [2] 75.7% | [3] 58.5% | [4] 40.7% | [8] 43% | [12] 75.2% | [14] 42.6% | [15] 36.6% | [16] 42.7% | [18] 92%

COc1ccc(-c2nnc(COc3ccc(Cl)cc3Cl)o2)cc1OC
active: [4] -1.03% | [5] -4.77% | [7] 9.7% | [8] -70.8% | [12] -1.79% | [14] -56.7%
inactive: [1] 56.3% | [2] 32.8% | [3] 16.8% | [6] 19.4% | [9] 58.5% | [10] 22.6% | [11] 65.1% | [15] 45.7% | [16] 23.5% | [17] 83.6% | [18] 37.7% | [19] 45%

Cc1ccc(-c2nc(N3CCN(CC(=O)Nc4ccc(Cl)c(C(F)(F)F)c4)CC3)c3ccccc3n2)cc1
inactive: [1] 92.5% | [2] 90.3% | [3] 87.3% | [4] 98.6% | [5] 92.7% | [6] 81.6% | [7] 75.8% | [8] 91.1% | [9] 86.3% | [10] 105% | [11] 69% | [12] 106% | [13] 90.7% | [14] 80.5% | [15] 81.6% | [16] 104% | [17] 95.9% | [18] 94.5% | [19] 95.7%
